In PubChem BioAssay (NCATS):
Records with an inconclusive call do not appear. The source made the active and inactive calls. The call rests on the fitted dose curve; in most records, active means well fitted curve in the direction sought with a large enough effect; inconclusive means small, poorly fitted or top-dose-only effect, or another doubt; inactive means no such curve, though single readings can be large; an effect the other way counts as inactive or inconclusive.

Legend:
NIH3T3 = experiment: qHTS assay to identify novel small-molecules to repurpose for Merkel cell carcinoma treatment (AID 1296009); conditions: MCC and control cell lines, CellTiter-Glo viability, 72 h; at 44.8 µM (top of the series) unless noted; further: nearly all actives have a fitted effect of over 60% in size
How it was run: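 Luminescence from CellTiter-Glo, read 10 min after addition at room temperature, reported viability following a 72 hr, 37 degree celsius treatment with NPC or MIPE compounds in titration; values normalized to plate controls.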

C33A = experiment: Primary qHTS to identify gynecologic anti-cancer compounds using libraries of approved drugs and bioactive compounds (AID 1345084); conditions: Gynecologic cancer cell panel viability, ATPlite luminescence, 48 h; series mostly up to 57.5 µM; further: on the % scale 0 is the no-effect control and ±100 the full control effect; nearly all actives have a fitted effect of over 55% in size
How it was run: (§1)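 Five-point cytotoxicity, 48 h drug exposure at 37 C, 5% CO2, on cells seeded 16 h beforehand. ATP content read by ATPlite luminescence.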

CAOV3 = experiment: as above; conditions: Gynecologic cancer cell panel viability, ATPlite luminescence, 48 h; series mostly up to 57.5 µM
How it was run: as §1

CASKI = experiment: as above; conditions: Gynecologic cancer cell panel viability, ATPlite luminescence, 48 h; series mostly up to 57.5 µM
How it was run: as §1

Es-2 = experiment: as above; conditions: Gynecologic cancer cell panel viability, ATPlite luminescence, 48 h; series mostly up to 57.5 µM
How it was run: as §1

HeLa = experiment: as above; conditions: Gynecologic cancer cell panel viability, ATPlite luminescence, 48 h; series mostly up to 57.5 µM
How it was run: as §1

Hek293T = experiment: as above; conditions: Gynecologic cancer cell panel viability, ATPlite luminescence, 48 h, control line for the selectivity index; series mostly up to 57.5 µM
How it was run: as §1

CCOc1cc(CC(=O)NC(CC(C)C)c2ccccc2N2CCCCC2)ccc1C(=O)O (configuration not stated)
inactive: outcome (NIH3T3) | Potency (C33A) | Potency (CAOV3) | Potency (CASKI) | Potency (Es-2) | Potency (HeLa) | Potency (Hek293T)

O=C(/C=C/c1ccccc1)OC[C@]12O[C@H]1[C@@H](O)[C@@H]1C=CO[C@@H](O[C@@H]3O[C@H](CO)[C@@H](O)[C@H](O)[C@H]3O)[C@@H]12
inactive: outcome (NIH3T3) inactive [at 17.4 µM] | Potency (C33A) | Potency (CAOV3) | Potency (CASKI) | Potency (Es-2) | Potency (HeLa) | Potency (Hek293T)

C[C@]12C[C@@H](O)[C@@H]3C[C@@]1(O[C@@H]1O[C@H](CO)[C@@H](O)[C@H](O)[C@H]1O)[C@]3(COC(=O)c1ccccc1)C(=O)O2
inactive: outcome (NIH3T3) inactive [at 17.4 µM] | Potency (C33A) | Potency (CASKI) | Potency (Es-2) | Potency (HeLa) | Potency (Hek293T)

C=C(C(=O)O)C1CCC2(C)CCCC(C)(O)C2C1 (configuration not stated)
inactive: outcome (NIH3T3) | Potency (C33A) | Potency (CASKI) | Potency (Es-2) | Potency (HeLa) | Potency (Hek293T)

COc1ccc(C2(O)c3ccccc3NC(=O)C2O)cc1 (configuration not stated)
inactive: outcome (NIH3T3) | Potency (C33A) | Potency (CAOV3) | Potency (CASKI) | Potency (Es-2) | Potency (HeLa) | Potency (Hek293T)

CC1(C)CCC[C@@]2(C)C1[C@H](OC(=O)/C=C/C=C/C(=O)O)C=C1COC(=O)[C@@]12O (some centres not stated)
inactive: outcome (NIH3T3) | Potency (C33A) | Potency (CAOV3) | Potency (CASKI) | Potency (Es-2) | Potency (HeLa) | Potency (Hek293T)

Cc1ncc(CCCN(C)C)cc1Nc1ncc2c(n1)-c1ccc(C(F)(F)F)cc1NC(=S)C2
inactive: Potency (C33A) | Potency (CAOV3) | Potency (CASKI)

Cc1cc2c(F)c(Oc3ncnn4cc(OCC(C)O)c(C)c34)ccc2[nH]1 (configuration not stated)
inactive: Potency (C33A) | Potency (CAOV3) | Potency (CASKI) | Potency (Es-2)

CC(C)=CCC[C@](C)(O)[C@H]1CC[C@]2(C)[C@@H]1[C@H](O)CC1[C@@]3(C)CC[C@H](O)C(C)(C)[C@@H]3[C@@H](O[C@@H]3O[C@H](CO)[C@@H](O)[C@H](O)[C@H]3O[C@@H]3O[C@H](CO)[C@@H](O)[C@H](O)[C@H]3O)C[C@]12C (some centres not stated)
inactive: outcome (NIH3T3) inactive [at 17.4 µM] | Potency (C33A) | Potency (CASKI) | Potency (Es-2) | Potency (HeLa) | Potency (Hek293T)

C=C(C(=O)OC)C1C(O)CC2(C)C(=O)CCC(O)(CO)C2C1O (configuration not stated)
inactive: outcome (NIH3T3) | Potency (C33A) | Potency (CAOV3) | Potency (CASKI) | Potency (Es-2) | Potency (HeLa) | Potency (Hek293T)

CC1CC(O)C2(OC1=O)OC1C(O)C3C4CCC5CC(OC6OC(CO)C(O)C(O)C6OC6OC(C)C(O)C(O)C6O)CCC5(C)C4CCC3(C)C1C2C (configuration not stated)
inactive: outcome (NIH3T3) inactive [at 17.4 µM] | Potency (C33A) | Potency (CAOV3) | Potency (CASKI) | Potency (Es-2) | Potency (HeLa) | Potency (Hek293T)

O=C1CCC(=O)N(O)CCCCCNC(=O)CCC(=O)N(O)CCOCCNC(=O)CCC(=O)N(O)CCCCCN1
inactive: outcome (NIH3T3) inactive [at 17.4 µM] | Potency (C33A) | Potency (CASKI) | Potency (Es-2) | Potency (HeLa) | Potency (Hek293T)

CCOc1cc(N2CCC(O)CC2)ccc1Nc1ncc2c(n1)N(C1CCCC1)CCC(=O)N2C
inactive: Potency (C33A)

CC(C)C[C@H](CC(=O)NO)C(=O)N[C@H](C(=O)N[C@@H](C)C(=O)NCCN)C(C)(C)C
inactive: outcome (NIH3T3) inactive [at 9.27 µM] | activity change, negative = cytotoxicity (C33A) 18.9% [at 11.6 µM] | activity change, negative = cytotoxicity (CAOV3) 17.3% [at 11.6 µM] | activity change, negative = cytotoxicity (CASKI) 5.02% [at 11.6 µM] | activity change, negative = cytotoxicity (Es-2) 10.1% [at 11.6 µM] | activity change, negative = cytotoxicity (HeLa) 11.1% [at 11.6 µM] | activity change, negative = cytotoxicity (Hek293T) 15.9% [at 11.6 µM]

O=S(=O)(Nc1ccccn1)c1ccc(N=Cc2c(O)[nH]c3ccc4ncsc4c23)cc1
inactive: outcome (NIH3T3) inactive [at 9.27 µM] | activity change, negative = cytotoxicity (CASKI) 20.8% [at 11.6 µM] | activity change, negative = cytotoxicity (Es-2) -0.0602% [at 11.6 µM] | activity change, negative = cytotoxicity (Hek293T) 20.8% [at 11.6 µM]

COc1cc(NC(=O)Nc2cccc(CNC(=O)O[C@H]3CCOC3)c2)ccc1-c1cnco1
inactive: Potency (C33A) | Potency (CAOV3)

CC(C)/C=C1\NC(=O)C(C(C)C)n2c1nc1c(c2=O)C=CC=CO1 (configuration not stated)
inactive: outcome (NIH3T3) | Potency (C33A) | Potency (CAOV3) | Potency (CASKI) | Potency (Es-2) | Potency (HeLa) | Potency (Hek293T)

CC(=O)OC12COC1CC(O)C1(C)C(=O)C(O)C3=C(C)C(OC(=O)C(O)C(NC(=O)OC(C)(C)C)c4ccccc4)CC(O)(C(OC(=O)c4ccccc4)C21)C3(C)C (configuration not stated)
inactive: Potency (C33A) | Potency (CAOV3)

O=C(OC1C=C(CO)C2C(OC3OC(CO)C(O)C(O)C3O)OC=CC12)c1ccc(O)cc1 (configuration not stated)
inactive: outcome (NIH3T3) inactive [at 17.4 µM] | Potency (C33A) | Potency (CAOV3) | Potency (CASKI) | Potency (Es-2) | Potency (HeLa) | Potency (Hek293T)

CC(=O)N[C@@H](C(=O)O[C@H]1CCC(C)(C)[C@@H]2CCC3=C(COC3=O)[C@@]12C)C(C)C
inactive: outcome (NIH3T3) | Potency (C33A) | Potency (CAOV3) | Potency (CASKI) | Potency (Es-2) | Potency (HeLa) | Potency (Hek293T)

CC1(C)CC[C@]2(C(=O)O[C@@H]3O[C@H](CO)[C@@H](O)[C@H](O)[C@H]3O)CC[C@]3(C)C(=CCC4[C@@]5(C)CC[C@H](O[C@@H]6O[C@H](C(=O)O)[C@@H](O)[C@H](O[C@@H]7O[C@H](CO)[C@H](O)[C@H](O)[C@H]7O)[C@H]6O)C(C)(C)C5CC[C@]43C)C2C1 (some centres not stated)
inactive: outcome (NIH3T3) inactive [at 9.27 µM] | activity change, negative = cytotoxicity (C33A) -1.04% [at 11.6 µM] | activity change, negative = cytotoxicity (CAOV3) 0.89% [at 11.6 µM] | activity change, negative = cytotoxicity (CASKI) -0.547% [at 11.6 µM] | activity change, negative = cytotoxicity (Es-2) -0.756% [at 11.6 µM] | activity change, negative = cytotoxicity (HeLa) -6.39% [at 11.6 µM] | activity change, negative = cytotoxicity (Hek293T) 7.67% [at 11.6 µM]
